Source: PubChem BioAssay AID434961 (Broad Institute, 2010)
Out of some 7,700 compounds screened, about 15 (0.2%) were called active. Not shown: some 6% with an inconclusive outcome.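 How the source made its calls: active means more than half of replicate wells with inhibition above about 18% (limit read from the data, passing the limit was not always enough); inconclusive means exactly half of replicate wells above that limit; inactive means fewer than half of replicates above it.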 The full list was thinned out, with actives kept by preference.

target: Regulator of chromosome condensation (Homo sapiens) + GTP-binding nuclear protein Ran (Homo sapiens) + Importin subunit beta-1 (Homo sapiens) (UniProt P18754+P62826+Q14974); assay: RanGTP/importin-beta interaction disruptors – biochemical, CFP-Ran/YFP-importin-beta FRET, RCC1, cell-free, primary screen (AID 434961); conditions: hits give high values, concentration not given here;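 further: 0% = DMSO wells and 100% inhibition = RanGDP control wells on each plate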

Row | Structure (SMILES) | inhibition
1 | CC(C)NC(=O)Nc1ccc2c(c1)C(=O)N([C@@H](C)CO)C[C@@H](C)[C@H](CN(C)S(=O)(=O)c1cccs1)OCCCC[C@H](C)O2 | 3.77% (inactive)
2 | Cc1noc(C)c1S(=O)(=O)Nc1cccc2c1O[C@H](CN(C)C(=O)NC1CCCCC1)[C@H](C)CN([C@@H](C)CO)C2=O | -6.51% (inactive)
3 | C[C@@H]1CN([C@@H](C)CO)C(=O)Cc2cc(NC(=O)c3ccncc3)ccc2O[C@@H]1CN(C)C(=O)Nc1cccc2ccccc12 | 2.94% (inactive)
4 | C[C@H]1CN([C@@H](C)CO)C(=O)c2cccc(NC(=O)c3ccc(-c4nccs4)cc3)c2O[C@H]1CN(C)CC1CC1 | 1.58% (inactive)
5 | COc1ccc(NC(=O)Nc2ccc3c(c2)C(=O)N([C@@H](C)CO)C[C@H](C)[C@@H](CN(C)S(=O)(=O)c2cn(C)cn2)O3)cc1 | 1.4% (inactive)
6 | C[C@@H]1CN([C@@H](C)CO)C(=O)c2cccc(NC(=O)Nc3ccc(C(F)(F)F)cc3)c2O[C@H]1CN(C)C(=O)Nc1ccc(F)cc1 | 1.42% (inactive)
7 | C[C@@H]1CCCCO[C@@H](CN(C)Cc2ccncc2)[C@H](C)CN([C@@H](C)CO)C(=O)c2cc(NC(=O)c3ccncc3)ccc2O1 | 5.19% (inactive)
8 | CNC[C@@H]1Oc2c(N)cccc2C(=O)N([C@H](C)CO)C[C@@H]1C | -1.12% (inactive)
9 | C[C@@H]1CN([C@H](C)CO)C(=O)Cc2cc(NC(=O)Cc3ccccc3)ccc2O[C@@H]1CN(C)S(=O)(=O)c1cccs1 | -2.73% (inactive)
10 | C[C@H](CO)N1C[C@H](C)[C@H](CN(C)C(=O)OCc2ccccc2)OCc2cn(nn2)CCCC1=O | 1.83% (inactive)
11 | CC(C)NC(=O)Nc1ccc2c(c1)C(=O)N([C@H](C)CO)C[C@H](C)[C@@H](CN(C)Cc1ccc(C(=O)O)cc1)OCCCC[C@@H](C)O2 | 2.11% (inactive)
12 | COc1ccc(S(=O)(=O)N(C)C[C@H]2Oc3c(NC(=O)C4CC4)cccc3C(=O)N([C@@H](C)CO)C[C@@H]2C)cc1 | -1.54% (inactive)
13 | C[C@@H]1CCCCO[C@H](CN(C)C)[C@@H](C)CN([C@H](C)CO)C(=O)c2cc(NC(=O)Cc3ccccc3)ccc2O1 | -1.13% (inactive)
14 | Cc1noc(C)c1S(=O)(=O)Nc1ccc2c(c1)CC(=O)N([C@H](C)CO)C[C@H](C)[C@H](CN(C)C(=O)Nc1cccc3ccccc13)O2 | 5.9% (inactive)
15 | C[C@H](CO)N1C[C@H](C)[C@H](CN(C)Cc2ccc3c(c2)OCO3)Oc2c(NC(=O)c3ccncc3)cccc2C1=O | -1.01% (inactive)
16 | C[C@@H]1CCCCO[C@@H](CN(C)S(=O)(=O)c2cccs2)[C@H](C)CN([C@H](C)CO)C(=O)c2cc(NS(C)(=O)=O)ccc2O1 | -1.23% (inactive)
17 | C[C@H](CO)N1C[C@H](C)[C@H](CN(C)C)Oc2c(NC(=O)Nc3ccc(C(F)(F)F)cc3)cccc2C1=O | -2.27% (inactive)
18 | C[C@@H]1CN([C@H](C)CO)C(=O)Cc2cc(NS(=O)(=O)c3cn(C)cn3)ccc2O[C@H]1CN(C)CC1CC1 | 1.45% (inactive)
19 | C[C@H](CO)N1C[C@H](C)[C@H](CN(C)C(=O)c2ccncc2)OCCCC[C@H](C)Oc2ccc(NS(=O)(=O)c3ccccc3)cc2C1=O | -1.72% (inactive)
20 | CNC[C@H]1OCCCC[C@H](C)Oc2ccc(NS(=O)(=O)c3cccs3)cc2C(=O)N([C@@H](C)CO)C[C@@H]1C | 1.28% (inactive)
21 | C[C@@H]1CCCCO[C@@H](CN(C)C(=O)CCC(F)(F)F)[C@@H](C)CN([C@@H](C)CO)C(=O)c2cc(NS(=O)(=O)c3cccs3)ccc2O1 | 5.99% (inactive)
22 | C[C@H]1CN([C@@H](C)CO)C(=O)Cc2cc(NC(=O)Cc3cn(C)c4ccccc34)ccc2O[C@@H]1CN(C)C(=O)Nc1ccccc1 | 0.0312% (inactive)
23 | COC(=O)N(C)C[C@@H]1OCc2cn(nn2)CCCC(=O)N([C@@H](C)CO)C[C@@H]1C | 2.64% (inactive)

Row | Structure (SMILES) | inhibition
24 | C[C@H](CO)N1C[C@H](C)[C@H](CN(C)C(=O)c2ccccc2)OCc2cnnn2CCCC1=O | 3.45% (inactive)
25 | Cc1noc(C)c1S(=O)(=O)Nc1cccc2c1O[C@H](CN(C)C)[C@H](C)CN([C@H](C)CO)C2=O | 5.73% (inactive)
26 | C[C@H]1CCCCO[C@@H](CN(C)C(=O)Cc2ccccc2)[C@@H](C)CN([C@@H](C)CO)C(=O)c2cc(NS(C)(=O)=O)ccc2O1 | 3.79% (inactive)
27 | C[C@@H]1CN([C@H](C)CO)C(=O)c2cc(NS(=O)(=O)c3cn(C)cn3)ccc2O[C@H]1CN(C)C(=O)Nc1ccc2c(c1)OCO2 | 0.416% (inactive)
28 | C[C@@H]1CCCCO[C@H](CN(C)C(=O)C2CCCCC2)[C@H](C)CN([C@@H](C)CO)C(=O)c2cc(NC(=O)c3ccncc3)ccc2O1 | 2% (inactive)
29 | C[C@@H]1CCCCO[C@H](CN(C)C)[C@@H](C)CN([C@H](C)CO)C(=O)c2cc(NC(=O)Nc3ccc(F)cc3)ccc2O1 | 3.67% (inactive)
30 | COc1ccc(CN(C)C[C@H]2Oc3c(NC(=O)Nc4c(C)noc4C)cccc3C(=O)N([C@H](C)CO)C[C@@H]2C)cc1 | 0.675% (inactive)
31 | Cc1noc(C)c1S(=O)(=O)Nc1cccc2c1O[C@H](CN(C)Cc1ccc3c(c1)OCO3)[C@H](C)CN([C@H](C)CO)C2=O | -8.22% (inactive)
32 | C[C@H](CO)N1C[C@H](C)[C@@H](CN(C)C(=O)NC2CCCCC2)Oc2c(NS(=O)(=O)c3ccccc3)cccc2C1=O | 1.49% (inactive)
33 | C[C@@H]1CN([C@@H](C)CO)C(=O)CCCn2cc(nn2)CO[C@H]1CN(C)C(=O)Nc1ccc(-c2cccs2)cc1 | -3.35% (inactive)
34 | C[C@@H]1CN([C@@H](C)CO)C(=O)c2cccc(NS(=O)(=O)c3cccs3)c2O[C@@H]1CN(C)Cc1ccc(C(=O)O)cc1 | -3.95% (inactive)
35 | C[C@H]1CCCCO[C@@H](CN(C)Cc2ccncc2)[C@@H](C)CN([C@@H](C)CO)C(=O)c2cc(N(C)C)ccc2O1 | 1.7% (inactive)
36 | Cc1noc(C)c1NC(=O)N(C)C[C@@H]1Oc2ccc(NC(=O)Nc3cccc4ccccc34)cc2C(=O)N([C@H](C)CO)C[C@H]1C | -0.0777% (inactive)
37 | COc1ccccc1CN(C)C[C@H]1OCc2cn(nn2)CCCC(=O)N([C@H](C)CO)C[C@H]1C | 3.38% (inactive)
38 | COc1ccc(CN(C)C[C@H]2Oc3ccc(NC(=O)Nc4c(C)noc4C)cc3CC(=O)N([C@H](C)CO)C[C@@H]2C)cc1 | -6.52% (inactive)
39 | C[C@H](CO)N1C[C@H](C)[C@H](CN(C)CC2CC2)Oc2ccc(NC(=O)Nc3ccc4c(c3)OCO4)cc2CC1=O | -0.0887% (inactive)
40 | C[C@H](CO)N1C[C@H](C)[C@H](CN(C)Cc2ccncc2)OCCCC[C@H](C)Oc2ccc(NC(=O)CCCN(C)C)cc2C1=O | 1.3% (inactive)
41 | COC(=O)N(C)C[C@H]1OCc2cn(nn2)CCCC(=O)N([C@@H](C)CO)C[C@H]1C | 18.2% (active)
42 | Cc1noc(C)c1NC(=O)Nc1ccc2c(c1)C(=O)N([C@@H](C)CO)C[C@@H](C)[C@@H](CN(C)C(=O)CCCN(C)C)OCCCC[C@@H](C)O2 | -4.32% (inactive)
43 | C[C@H](CO)N1C[C@H](C)[C@H](CN(C)C)Oc2ccc(NS(C)(=O)=O)cc2C1=O | 4.53% (inactive)
44 | Cc1noc(C)c1NC(=O)Nc1ccc2c(c1)C(=O)N([C@H](C)CO)C[C@H](C)[C@H](CN(C)C(=O)Nc1c(C)noc1C)OCCCC[C@H](C)O2 | -1.94% (inactive)
45 | C[C@@H]1CN([C@H](C)CO)C(=O)c2cccc(NS(=O)(=O)c3cn(C)cn3)c2O[C@H]1CN(C)C | -0.231% (inactive)
46 | C[C@@H]1CCCCO[C@H](CN(C)Cc2ccncc2)[C@H](C)CN([C@H](C)CO)C(=O)c2cc(NS(C)(=O)=O)ccc2O1 | 0.0179% (inactive)
